# In the library only some 6.1% were active in any assay of this set; here they are far more common.
# D3 ag: agonists of human D3 dopamine receptor | max activation, % | actives 0.58% (n = 410,000) | D3R DiscoveRx beta-arrestin cells, luminescence, 90 min; in the data active = max activation above about 30%; also: 0% is about no effect
#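 Agonist-mode cell screen: cells plated at 1500/well and incubated overnight at 37 °C, then exposed to library compounds for 90 min at 37 °C. Detection reagent was added for 30–60 min at room temperature, and luminescence was read.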
# ERG Ets-DNA blk: ERG Ets/DNA interaction inhibition | P11308 | fluorescence polarization, His-ERG Ets domain / labelled DNA | Potency, µM (top dose mostly 76.9 µM), without a hit: top-dose FP activity, negative = inhibition, hits mostly inhibitors | actives 0.028% (n = 370,000) | AID 624246; active = well fitted inhibition curve with a large enough effect in the polarisation, with a control signal flat; inconclusive = small, poorly fitted or top-dose-only effect, or effect the other way, or a change in a side signal; inactive = no such curve, though single readings can be large or run the other way; the % refers to the polarisation;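 also: polarization taken with two DNA probes labelled with fluorescein and Texas red; potency is read from the fitted curve at half-maximal effect; % of control where 0% means no effect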
# Target sequence (P11308 whole entry, looked up, the tested form may be a part): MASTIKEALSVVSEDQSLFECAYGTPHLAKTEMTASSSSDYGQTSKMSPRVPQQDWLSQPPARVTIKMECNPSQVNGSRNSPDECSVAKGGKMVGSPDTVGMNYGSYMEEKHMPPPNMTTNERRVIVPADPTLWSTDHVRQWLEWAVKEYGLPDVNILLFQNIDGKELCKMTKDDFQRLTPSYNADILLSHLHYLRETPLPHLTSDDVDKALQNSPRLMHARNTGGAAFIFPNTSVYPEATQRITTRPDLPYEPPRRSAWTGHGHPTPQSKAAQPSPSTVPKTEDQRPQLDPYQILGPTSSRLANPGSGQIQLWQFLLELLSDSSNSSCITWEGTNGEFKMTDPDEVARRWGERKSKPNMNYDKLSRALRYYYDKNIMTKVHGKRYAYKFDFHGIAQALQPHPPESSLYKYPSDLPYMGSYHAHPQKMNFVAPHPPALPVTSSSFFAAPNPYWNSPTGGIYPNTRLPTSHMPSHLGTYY
#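 His-tagged ERG Ets domain (1 uM in the protein solution; 300mM KCl, 50mM Tris-HCl, 1mM EDTA, 1mM DTT, pH 7.5) received compound, then a probe mix of 5 nM fluorescein-DNA and 100nM Texas-615-DNA. Fluorescence polarization was read for both dyes.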
# D1 antagonist: antagonists of human D1 dopamine receptor. P21728. HEK293 TREx D1 cells, calcium flux, dopamine EC80; active compounds read low. activity change, negative = inhibition, % at 10 µM. actives 3.2% (n = 360,000); in the data active = activity change below about -30%; also: % is scaled to controls: 0 for no effect and ±100 for the full control effect
#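 Antagonism measured as reduced calcium response to an EC80 dopamine addition following 180 s compound pre-read; cells were inducible HEK293 Trex D1 plated overnight at 30 C, read kinetically at 1 cycle/sec.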
# D1 potentiator: human D1 dopamine receptor positive modulation | P21728 | actives 0.036% (n = 360,000) | AID 504651 | HEK293 TREx D1 cells, calcium flux, dopamine EC20 potentiation | potentiation, % at 10 µM; in the data active = potentiation above about 30%; also: 0% is about no effect
# D3 antag: blocks the human D3 dopamine receptor; D3R cells, DiscoveRx beta-arrestin luminescence, antagonist mode; active compounds read low; actives 2.5% (n = 360,000); AID 652054; P35462; max response, negative = inhibition, %; in the data active = max response below about -50%; inconclusive = no clear call, values can overlap the other calls; also: % is scaled to controls: 0 for no effect and ±100 for the full control effect
#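 Cells expressing the human receptor were seeded at 1500 cells/well, incubated overnight at 37 degrees C in 5% CO2, then exposed to library compounds with dopamine controls for 90 minutes at 37 degrees C before luminescent detection.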
# D1 agonist: agonists of human D1 dopamine receptor; activation, % at 2 µM; actives 1% (n = 360,000); HEK293 T-REx D1 cells, calcium flux, agonist mode; P21728; in the data active = activation above about 30%; also: 0% is about no effect
#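 Tetracycline-induced HEK293 TREx D1 cells, force-coupled to calcium signalling, were dye-loaded with a no-wash calcium kit. Compound was pin-added after a 10 s baseline. Fluorescence was read kinetically at 1 cycle/s for 180 s, with calcium rises flagged as agonism.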
# The depositor's hits bear a star; ? = inconclusive; · = not tested or not shown.
SMILES,D3 ag,ERG Ets-DNA blk,D1 antagonist,D1 potentiator,D3 antag,D1 agonist
CC(NC(=O)c1cc2cc([N+](=O)[O-])ccc2oc1=O)C1CCCO1 (stereo not given),-3,18%,1,-1,0,3
Cc1cc(C)cc(NC(=O)CN2CCN(c3ccccc3)CC2)c1,-4,-4%,-32*,-4,11,0
CC(C)c1ccc(C(C)NC(=O)C2CCCC2)cc1 (stereo not given),31*,4%,30,-3,-4,13
O=C(/C=C/Nc1ccc(F)c(Cl)c1)c1ccco1,3,2%,-37*,19,?,8
COCCOC(=O)c1[nH]c2c(c1C)C(=O)CC(c1ccccc1)C2 (stereo not given),-11,-7%,-18,-2,0,6
CC1CCN(C(=S)c2ccc(O)cc2)CC1,-4,-2%,-75*,-12,0,1
COc1ccc(/C(O)=C2/C(=O)C(=O)N(CCN(C)C)C2c2ccccn2)cc1OC (stereo not given),-1,-4%,-8,-6,-4,-3
COC(=O)c1cc(Br)ccc1N(Cc1cc(OC)cc(OC)c1)S(C)(=O)=O,-15,2%,·,2,-10,1
Cc1cccc2cc(C#N)c(NCCNC(=O)c3ccccc3)nc12,3,·,·,·,21,·
COc1cccc(NC(=O)Cc2cccs2)c1,2,12%,-14,-4,0,4
Cc1nn(-c2ccccc2)c(-n2cccc2)c1C(=O)NCCCN1CCN(c2ccccc2F)CC1,0,0%,-33*,-4,·,1
CN(C(=O)c1cccc(NC(=O)Cc2cccc(NC(=O)C3CCN(C(=O)CCc4ccccc4)CC3)c2)c1)C1CC1,40*,0%,·,·,10,·
CN1CCN(C(=O)c2cnn3c(C(F)(F)F)cc(-c4cccs4)nc23)CC1,-6,11%,-8,-5,-13,5
COc1ccc(C2OCC3(CO2)SC(N)=NC3=O)cc1 (stereo not given),12,·,0,7,11,-1
COc1cc(C(C)=O)ccc1OCc1cn(CC(=O)c2ccc(O)cc2)nn1,3,-4%,·,·,-72*,·
CCCCn1c(/C=C/c2ccco2)nc2ccccc21,4,12%,-5,-5,27,30*
CC[n+]1c(S(=O)(=O)[O-])ccc2ccc(C)cc21,-2,5%,16,-2,-9,0
CCOC(=O)N1CCN(C2CC(=O)N(c3ccc(Oc4ccccc4)cc3)C2=O)CC1 (stereo not given),53*,-5%,-9,-3,15,8
CC(CNC(=O)Cn1cnc2c(NCc3ccccc3)ncnc21)c1ccccc1 (stereo not given),45*,1%,·,·,5,·
CN(CC1CCCO1)S(=O)(=O)c1ccc(C(=O)Nc2nc3cc4c(cc3s2)OCO4)cc1 (stereo not given),2,14%,-24,-4,3,4
O=C(Nc1cc(Cl)ccc1Cl)C1CC(=O)N(c2ccc(Br)cc2)C1 (stereo not given),-11,3%,-14,3,-55*,1
Cc1ccc(C)c(CSCc2nc3ccccc3[nH]2)c1,2,-4%,-12,-5,2,11
COc1ccc(N2CCN(C(=O)CCc3c(C)nc4cc(-c5ccc(Cl)cc5)nn4c3C)CC2)cc1,-10,6%,-39*,-7,·,1
Cc1cc(NC(=O)CS(=O)(=O)c2cn(Cc3ccc(F)cc3)c3ccccc23)no1,0,7%,-39*,-3,20,6
CCOC(=O)c1ccc(NC(=O)Cn2cc3c(n2)CCC(C)C3)cc1 (stereo not given),-1,1%,-30*,-3,-24,-2
SMILES,D3 ag,ERG Ets-DNA blk,D1 antagonist,D1 potentiator,D3 antag,D1 agonist
CNC(=O)/C(C#N)=C/c1c(N2CCCCCC2)nc2c(C)cccn2c1=O,0,-1%,7,-1,15,0
CCCCCCCCCCCCN1[C@@H](CC(=O)O)c2cc(C(F)(F)F)ccc2S1(=O)=O,37*,14%,·,·,2,·
CN(C)CCCN(C(=O)c1ccc(S(=O)(=O)N2CCc3ccccc32)cc1)c1nc2c(Cl)cccc2s1,-9,6%,-3,2,-17,5
CCOC(=O)N/N=C\c1sccc1C,14,5%,-42*,-3,0,2
O=C(NCCN1CCC(n2c(=O)[nH]c3ccccc32)CC1)c1ccc(F)cc1F,-14,·,·,·,-109*,·
COc1ccc(N2CCN(Cc3nc4scc(-c5ccccc5)c4c(=O)[nH]3)CC2)cc1,-1,7%,-5,-3,-16,3
Cc1nc(-[n+]2nc(-c3ccncc3)nn2-c2ccccc2)sc1C,-23,·,·,·,-102*,·
O=c1c2ccccc2[nH]c(=S)n1CCN1CCc2ccccc2C1,-27,-13%,9,-3,-90*,5
CC(C)(C)c1cc(NCCCn2ccnc2)n2ncc(-c3ccc(Cl)cc3)c2n1,9,5%,4,0,14,2
CC(C)C(=O)NC(=S)Nc1ccccn1,0,-1%,-13,-2,11,-1
O=c1cccccc1NN=C1CCCCCC1,0,4%,7,2,8,1
O=C(O)C1CC(=O)N(Cc2ccc3c(c2)OCO3)C1 (stereo not given),-14,5%,4,4,-106*,3
O=C(O)c1ccc(S(=O)(=O)NC2CCCCC2)cc1,0,4%,12,3,-59*,0
COc1ccccc1CNC(=O)COC(=O)Cc1ccc(Br)cc1,-7,-7%,·,·,?,·
CCOC(=O)C1CSC(CC(=O)Nc2ccc(Cl)c(Cl)c2)C(=O)N1 (stereo not given),0,-2%,-32*,-9,-20,20
COc1cc(C(=O)NCC(=O)OCC(=O)Nc2ncc(Cl)cc2Cl)cc(OC)c1OC,-10,-15%,4,4,2,0
Cc1cc(Br)ccc1NC(=O)CN1C(=O)c2cccnc2Sc2ccccc21,2,0%,5,-2,·,1
CCc1nnc(NC(=O)c2cccc(S(=O)(=O)N3CCCC3)c2)s1,21,6%,-15,-7,-2,2
Cc1ccc(S(=O)(=O)/N=C2/NC(=O)/C(=C\c3cc(Br)cc(Br)c3O)S2)cc1,-6,120%,-52*,11,-53*,276*
COc1ccc(-c2nc(-c3cccc(C(F)(F)F)c3)no2)cc1OC,-2,0%,-1,-5,7,1
Cn1ncc(Cl)c(Oc2ccccc2)c1=O,-5,-12%,-11,-6,-12,0
